PfG6PD inh – PfG6PD (Plasmodium falciparum) enzyme inhibition; PfGluPho enzyme, NADPH resazurin-diaphorase fluorescence; inhibition, % at 20 µM; actives 0.78% (n = 350,000);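 active means inhibition reaching at least a set limit at 20 µM in the primary screen, cut at about 59% in these data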;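 further: 0% = DMSO wells with substrate and 100% = DMSO wells lacking glucose-6-phosphate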
NPR1 activator – GC-A (human) enzyme activation; P16066; HEK293 GC-A cells, cGMP TR-FRET, EC30 ANP; 0% at EC30 ANP, 100% saturating ANP; activation, % at 10 µM; actives 0.14% (n = 370,000); in the data active means activation above about 40%
GC-B act – GC-B (human) receptor activation; P20594; HEK293-GC-B cells, CNP EC30, cGMP TR-FRET; 0% at EC30 CNP, 100% saturating CNP; activation, % at 10 µM; actives 0.11% (n = 370,000);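 active means activation at 10 µM reaching about 35% in either raw or pattern-adjusted values, limit read from the data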
A3A deaminase – human APOBEC3A DNA deaminase inhibition. inhibition, % at 20 µM. actives 0.41% (n = 330,000). recombinant A3A, FAM/TAMRA ssDNA deamination fluorescence. P31941;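 active means at least 40% inhibition at 20 µM here, with at most 30% in a related deaminase screen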;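 further: plate controls were A3A with DMSO for no effect and wells lacking A3A enzyme for full effect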
Target sequence (P31941 whole entry, looked up): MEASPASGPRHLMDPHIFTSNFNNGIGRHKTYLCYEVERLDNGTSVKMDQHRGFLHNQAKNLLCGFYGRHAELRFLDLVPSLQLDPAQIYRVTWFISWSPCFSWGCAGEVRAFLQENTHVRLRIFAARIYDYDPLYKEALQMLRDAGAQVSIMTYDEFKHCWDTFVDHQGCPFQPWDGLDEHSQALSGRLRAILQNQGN
Neddyl block – blocks human cullin neddylation. P61081+Q13564. TR-FRET cullin neddylation, biochemical. inhibition, % at 25 µM. actives 0.58% (n = 360,000). AID 651699; in the data active means inhibition above about 36%
APOBEC3G inh – inhibitors of human APOBEC3G DNA deaminase; actives 0.28% (n = 330,000); recombinant A3G, ssDNA deamination FAM/TAMRA fluorescence; Q9HC16; AID 493012; inhibition, % at 20 µM;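 active means inhibition of at least 40% at 20 µM, with no more than 30% in the related APOBEC3A deaminase screen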;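 further: plate controls were DMSO wells with A3G for no effect and wells lacking A3G enzyme for full effect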
Target sequence (Q9HC16 whole entry, looked up): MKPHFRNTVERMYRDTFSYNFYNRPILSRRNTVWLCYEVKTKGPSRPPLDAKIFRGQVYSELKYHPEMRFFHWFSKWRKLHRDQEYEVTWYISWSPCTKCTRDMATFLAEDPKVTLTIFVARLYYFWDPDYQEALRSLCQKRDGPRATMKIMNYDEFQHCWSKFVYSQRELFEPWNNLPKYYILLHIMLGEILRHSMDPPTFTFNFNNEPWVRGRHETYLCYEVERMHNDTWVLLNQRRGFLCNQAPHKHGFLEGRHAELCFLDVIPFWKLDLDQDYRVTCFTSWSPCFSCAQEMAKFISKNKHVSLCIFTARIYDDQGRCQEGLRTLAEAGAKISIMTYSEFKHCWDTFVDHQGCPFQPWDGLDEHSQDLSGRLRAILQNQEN
Neddyl conf – cullin neddylation inhibition, confirmation | AID 652217 | calls only at 25 µM | shares compounds with Neddyl block | actives 13% (n = 1,800) | TR-FRET cullin neddylation biochemical assay; in the data active means inhibition above about 40%;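 further: neddylation substrate is the cullin 1 ring ligase complex with SKP2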
The depositor's hits bear a star; i = inactive; / = no result given; + = active, no number. An excerpt weighted towards active compounds, which were near 2% of everything screened.

SMILES	PfG6PD inh	NPR1 activator	GC-B act	A3A deaminase	Neddyl block	APOBEC3G inh	Neddyl conf
CCOC(=O)C1=CCN(S(=O)(=O)c2ccc(Br)cc2)C1c1cccc(Br)c1 (stereo unspecified)	/	-11	-11	/	/	/	/
O=C(N/N=C/c1ccc2cccnc2c1)c1nc2ccccc2c(=O)[nH]1	1	-2	-5	9	46*	-1	i
CC(=O)Oc1ccccc1/C=C/c1ccc2ccccc2[n+]1C	9	-9	-4	100	-1	32	/
CCOc1ccc(/C=N/NC(=O)c2cc3c(OC)cccc3[nH]2)cc1	-7	2	-4	-2	43*	-7	i
COc1ccc(NC(=O)NNC(=O)c2ccc3ccccc3c2O)c(OC)c1	-14	2	-1	-3	44*	-2	i
O=c1c(-c2cccnc2)nc2ccccc2n1C(c1ccccn1)c1nc2ccccc2[nH]1 (stereo unspecified)	/	-9	4	/	47*	/	i
NNC(=O)CN1C(c2cccc(Cl)c2)=Nc2ccc(Br)cc2C1c1ccccc1 (stereo unspecified)	27	-45	-32	1	5	-2	/
CC1C(O)=C(c2nc3ccccc3[nH]2)C(=N)N1c1ccccc1 (stereo unspecified)	3	6	-2	-3	46*	-7	i
O=S(=O)(c1ccccc1)N(c1ccccc1)S(=O)(=O)c1ccccc1	-3	-4	2	/	2	/	/
O=C(O)c1c(-c2ccccc2)oc2ccc(O)cc12	-3	0	2	-3	/	3	/
Clc1ccc2ccc3cccnc3c2n1	1	1	5	-2	0	-7	/
COc1ccc(CC(=O)Nc2cccc(-c3cn4ccccc4n3)c2)cc1	3	2	1	-9	38	-7	/
CC(C)(C)NC(=O)CN(C(=O)c1snc(C(=O)NC2CCCCC2)c1N)c1ccccc1F	22	2	-4	0	39*	-1	i
CC1(NC(=S)Nc2ccc3ccccc3c2)CCS(=O)(=O)C1 (stereo unspecified)	7	1	0	-5	-9	-8	/
COC(=O)c1cc(-c2ccc(Br)cc2)on1	-6	59*	8	-1	8	-9	/
Cc1c(OCc2ccc(C(=O)O)o2)ccc2c3c(c(=O)oc12)CCC3	-29	3	0	19	51*	20	i
Cc1ccc(C)c(OCC(=O)Nc2c(C)n(C)n(-c3ccccc3)c2=O)c1	-3	3	-1	0	-10	-6	/
O=C1NC(c2ccccc2)=C(c2ccc3ccccc3n2)C(c2ccccc2)N1 (stereo unspecified)	10	-31	-18	0	44*	-3	i
COc1ccc(S(=O)(=O)/N=C2/NC(=O)/C(=C\c3ccco3)S2)cc1	-23	-2	1	90	-19	62	/
COc1ccc(C2=Cc3ccccc3C(CC(=O)C3CC3)N2c2ccc(-c3cc(OC)c(OC)c(OC)c3)cc2)cc1 (stereo unspecified)	/	2	3	/	42*	/	i
COc1ccc(-c2sc(Nc3ccccc3)n[n+]2-c2ccc(F)cc2)cc1Br	12	-19	-22	-4	-24	-8	/
COc1cc(/C=C/C(=O)NC(C)CCc2ccccc2)cc(OC)c1OC (stereo unspecified)	7	2	-3	0	40*	-3	i
CCOC(=O)CC(=O)CSc1ccc2nnc(-c3ccc(F)cc3)n2n1	-4	2	2	-2	40*	-8	/
O=C(OC12CCCN(C1)/C(=C/c1ccc(Cl)cc1)C2)c1ccc(F)cc1 (stereo unspecified)	/	-2	-17	/	/	/	/
COc1ccc(S(=O)(=O)Nc2c(NC3CCCCC3)c3ccccc3oc2=O)cc1OC	9	-1	-2	-1	41*	-2	i
SMILES	PfG6PD inh	NPR1 activator	GC-B act	A3A deaminase	Neddyl block	APOBEC3G inh	Neddyl conf
CN(C)CC1CCC/C(=C\c2ccc(OC(=O)/C=C/c3ccccc3)cc2)C1=O (stereo unspecified)	31	5	-1	/	-3	/	/
COC(=O)C1CN(Cc2ccccc2)CCS(=O)(=O)N1Cc1cn(Cc2ccccc2)nn1 (stereo unspecified)	/	2	-1	/	/	/	/
CS(=O)(=O)Nc1ccccc1C(=O)N1CCCC1	11	-3	3	0	-1	-6	/
O=C(O)C1CCN(C(=O)c2ccccc2N2C(=O)[C@@H]3Cc4c([nH]c5ccccc45)C(c4cccc(Cl)c4)N3C2=O)CC1 (stereo partly specified)	9	53*	58*	-3	13	-3	/
Cc1c(C)c2ccc(OC(C)C(=O)N3C[C@H]4C[C@@H](C3)c3cccc(=O)n3C4)c(C)c2oc1=O (stereo partly specified)	-1	-4	-5	-1	44*	-9	i
CN(C)c1ccc(/C=N/NC(=O)CCc2nc3ccccc3[nH]2)cc1	2	-5	-4	-6	41*	-1	+
CCn1c(=O)n2n(c1=O)[C@]1(C=C(C)C2)CN(Cc2ccc(OC)cc2OC)C(NC(=O)c2ccccc2)=N1	/	0	-7	/	/	/	/
COc1cccc(CNCCNC(=O)c2nonc2N)c1	-14	3	0	4	-8	-4	/
Cc1ccc(-n2nnc3c(=O)oc4ccccc4c32)cc1	-1	-3	39*	6	-4	-1	/
COc1ccc(NC(=O)c2cc(-c3cc(Cl)ccc3OC)n[nH]2)c(C)c1	/	75*	88*	/	-5	/	/
O=C(Nc1cccc2cccnc12)c1ccc2c(c1)OCCO2	32	2	-9	-2	-3	-5	/
CSc1ccc(/C=N/NC(=O)c2sccc2C)cc1	-3	0	-3	-6	38*	-7	i
Cn1c(=O)c(=O)n(C)c2cc([N+](=O)[O-])c([N+](=O)[O-])cc21	28	2	-2	-1	-44	-12	/
CCC(=O)Nc1cccc(-c2cn3ccccc3n2)c1	2	2	0	-1	41*	-7	i
Oc1ccc(/C=N/NC(=S)Nc2cccnc2)cc1O	-2	-5	-4	-5	-13	-9	/
Cc1cccc(-n2ncc3c(NCc4ccccn4)ncnc32)c1	3	-3	-3	-4	40*	-1	i

High-throughput results deposited in PubChem by Sanford-Burnham Center for Chemical Genomics.
